Source: PubChem BioAssay (NCI)
Where “and” joins values, the source holds several entries; their conditions need not be identical. Equal entries are not always repeated. About 83,000 compounds went through this panel and 20% of them were active in at least one assay; those are over-represented in the sample as a whole.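 Negative percent growth values reflect cell death: -40 means 40% of the cells present at the start died, and -100 means all died.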 Calls of active or inactive are those of the source. The calls were made as follows: active = growth percent below 10; inactive = the rest.

system: HL-60(TB) leukemia; assay: NCI-60 one-dose screen, 48 h (100 = growth as untreated, 0 = no growth, -100 = all killed); conditions: 10 µM unless noted

| SMILES | growth |
| --- | --- |
| CCCCCCCCn1ccc2cc(NC(=O)Cn3cc(CN4CCCC4)nn3)ccc21 | 13.8% (inactive) |
| CCc1nc2cc(/C=C/C(=O)NO)ccc2c(=O)n1CCc1ccc(F)cc1 | -7.3% (active) |
| CCNCCNc1cc(-c2ccc(Cl)cc2)c(C#N)c2nc3ccccc3n12 | -60.4% (active) |
| O=C1Nc2ccccc2SC1c1ccccc1Cl (configuration not stated) | 71% (inactive) |
| C#CC[C@@H]1C[C@]2(C)[C@H]3CC=C4[C@H]5[C@@H](C)[C@H](C)CC[C@]5(C(=O)NCCCCN)CC[C@@]4(C)[C@]3(C)CC[C@H]2C(C)(C)[C@H]1OC(C)=O | 21.3% (inactive) |
| Nc1n[nH]c2cccc(C#Cc3cccc(NC(=O)c4cccc(C(F)(F)F)c4)c3)c12 | 9.22% (active) |
| COc1ccc(C2=Nc3c/c(=C\c4c(O)[nH]c5ccc(Cl)cc45)ccc3=N2)cc1 | 6.79% (active) |
| COc1ccc(/C=N/NC(=O)CCN2c3ccccc3Sc3ccccc32)cc1 | 82% (inactive) |
| Clc1ccc(Nc2nnc(COc3ccccc3)c3ccccc23)cc1 | -15.7% (active) |
| O=c1c2ccccc2nc2n1Cc1nc3ccccc3c(=O)n1C2 | 100% (inactive) and -60.2% (active) |
| Nc1c(C(=O)Nc2ccccc2C(F)(F)F)sc2nc3c(cc12)CCC3 | 86.8% (inactive) |
| O=C1c2ccccc2C(c2ccccc2)C1c1ccccc1 (configuration not stated) | 76.4% (inactive) |
